Measured values: PubChem BioAssay (NCI)
This is part of a sample that, as a whole, favours compounds with a hit. Of some 79,000 tested, about 15% had one in any assay. The source made the active and inactive calls. Cut-off read from the data, not from the text of the source: active = growth inhibition above about 70%; inactive = the rest.

Assay: NCI Yeast Anticancer Drug Screen. Data for the wt2 strain (AID 169);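 note: 0% = growth of vehicle-treated yeast cultures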
Details: S. cerevisiae wt2 strain growth inhibition, active compounds read high
Experimental: Growth inhibition of yeast strains with defined genetic alterations is measured as a screen for potential anti-cancer activity. Selected strains with alterations in DNA damage repair or cell cycle control were exposed to compounds and growth inhibition was measured relative to vehicle treated controls. The strain used in this assay is wt2

SMILES | growth inhibition (at 1.2 µM) | growth inhibition (at 3.7 µM) | growth inhibition (at 11.0 µM) | growth inhibition (at 33.0 µM) | growth inhibition (at 100.0 µM)
Nc1ccccc1CC(O)C(=O)O (stereo not given) | 2% (inactive) | 6% (inactive) | 21% (inactive) | 90% (active) | 95% (active)
Cc1cc(N=Nc2ccc(S(=O)(=O)[O-])cc2)cc(C(=O)[O-])c1[O-].NC1CCCCC1N.[Na+].[Pt+4] | -2% (inactive) | 93% (active) | 98% (active) | 98% (active) | 97% (active)
CCCS(=O)(=O)Nc1ccc(Nc2c3ccccc3nc3ccccc23)c(OC)c1 | -37% (inactive) | -40% (inactive) | -41% (inactive) | -10% (inactive) | 69% (inactive)
O=C1C=CC(=C(c2ccccc2)c2ccccc2)c2ccccc21 | -6% (inactive) | -4% (inactive) | 0% (inactive) | -4% (inactive) | -3% (inactive)
N#Cc1ccc(C2NN=CC23C(=O)c2ccccc2OC3c2ccccc2)cc1 (stereo not given) | 0% (inactive) | 0% (inactive) | 2% (inactive) | 1% (inactive) | 3% (inactive)
S=c1[nH]nc(Nc2ccc(Cl)cc2)s1 | 1% (inactive) | 9% (inactive) | 8% (inactive) | 82% (active) | 98% (active)
O=C1OC(=O)C2CCCC3CCCC1C32 (stereo not given) | 36% (inactive) | 62% (inactive) | 80% (active) | 89% (active) | 96% (active)
O=C(/C=C/c1cccc(Br)c1)c1cccs1 | -24% (inactive) | -16% (inactive) | 67% (inactive) | 98% (active) | 95% (active)
